{"source": "the supplement of paper PMC11732987", "about": "“Enantioselective OTUD7B fragment discovery through chemoproteomics screening and high-throughput optimisation” (Communications Chemistry, 2025)", "assay_in_all_cases": "log2 ratio of Biotin-Ahx-Ub-VS probe labelling (fragment/DMSO); higher = less target engagement (more negative = stronger competition), active = hit call of the paper (q ≤ 0.05, log2 ratio ≤ -1)", "settings_in_all_cases": "compound concentration: 200 uM; treatment time: 3 h", "key": {"USP19": {"target": "T1, USP19 (UniProt O94966)", "T1 sequence (whole entry)": "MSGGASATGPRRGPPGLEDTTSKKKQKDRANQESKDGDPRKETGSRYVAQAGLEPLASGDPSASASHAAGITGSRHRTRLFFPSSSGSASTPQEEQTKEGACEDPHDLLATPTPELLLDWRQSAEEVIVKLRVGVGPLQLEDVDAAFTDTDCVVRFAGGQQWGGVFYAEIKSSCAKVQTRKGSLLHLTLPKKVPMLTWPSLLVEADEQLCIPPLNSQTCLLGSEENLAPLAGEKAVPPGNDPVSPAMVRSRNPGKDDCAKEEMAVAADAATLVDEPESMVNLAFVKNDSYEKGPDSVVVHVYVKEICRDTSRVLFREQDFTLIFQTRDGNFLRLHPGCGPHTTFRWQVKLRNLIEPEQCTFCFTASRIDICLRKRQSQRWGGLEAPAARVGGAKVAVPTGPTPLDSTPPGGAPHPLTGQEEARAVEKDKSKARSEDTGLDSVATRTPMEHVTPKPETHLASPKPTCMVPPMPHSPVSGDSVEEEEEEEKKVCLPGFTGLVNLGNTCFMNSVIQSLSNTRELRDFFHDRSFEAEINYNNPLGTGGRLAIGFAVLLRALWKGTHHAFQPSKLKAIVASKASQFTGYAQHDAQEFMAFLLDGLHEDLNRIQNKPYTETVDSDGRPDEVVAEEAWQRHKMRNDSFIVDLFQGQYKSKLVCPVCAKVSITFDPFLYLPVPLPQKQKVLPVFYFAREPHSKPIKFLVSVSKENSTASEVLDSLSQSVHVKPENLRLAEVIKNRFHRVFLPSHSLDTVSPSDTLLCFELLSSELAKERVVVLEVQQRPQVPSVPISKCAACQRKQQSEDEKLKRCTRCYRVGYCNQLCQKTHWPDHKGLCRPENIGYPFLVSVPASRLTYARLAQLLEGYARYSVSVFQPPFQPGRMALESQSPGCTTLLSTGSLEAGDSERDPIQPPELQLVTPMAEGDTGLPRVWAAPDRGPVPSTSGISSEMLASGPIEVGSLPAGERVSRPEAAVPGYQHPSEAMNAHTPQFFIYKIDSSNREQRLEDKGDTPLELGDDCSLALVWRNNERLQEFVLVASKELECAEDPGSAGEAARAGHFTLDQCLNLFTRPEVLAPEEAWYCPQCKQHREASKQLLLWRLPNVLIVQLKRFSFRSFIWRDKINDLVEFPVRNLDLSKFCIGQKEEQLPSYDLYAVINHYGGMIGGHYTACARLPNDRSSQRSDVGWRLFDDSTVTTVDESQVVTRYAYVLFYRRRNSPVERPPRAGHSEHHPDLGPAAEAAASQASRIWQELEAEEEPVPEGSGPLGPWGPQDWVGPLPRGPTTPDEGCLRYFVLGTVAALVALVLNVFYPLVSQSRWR", "how_it_was_run": "(§1)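 In triplicate, 495 µg of HEK293T lysate per sample was incubated with fragment at 200 µM or vehicle for 3 h. Biotin-Ahx-Ub-VS was then added to 0.5 µM final for 1 h, and labelled DUBs were captured with NeutrAvidin, digested with LysC and trypsin, and measured by diaPASEF LC-MS/MS. Data are average log2 fragment/vehicle ratios by unpaired t-test from global-median-normalised Spectronaut label-free quantities, restricted to proteins with ≥2 unique peptides.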"}, "USP22": {"target": "T2, USP22 (UniProt Q9UPT9)", "T2 sequence (whole entry)": "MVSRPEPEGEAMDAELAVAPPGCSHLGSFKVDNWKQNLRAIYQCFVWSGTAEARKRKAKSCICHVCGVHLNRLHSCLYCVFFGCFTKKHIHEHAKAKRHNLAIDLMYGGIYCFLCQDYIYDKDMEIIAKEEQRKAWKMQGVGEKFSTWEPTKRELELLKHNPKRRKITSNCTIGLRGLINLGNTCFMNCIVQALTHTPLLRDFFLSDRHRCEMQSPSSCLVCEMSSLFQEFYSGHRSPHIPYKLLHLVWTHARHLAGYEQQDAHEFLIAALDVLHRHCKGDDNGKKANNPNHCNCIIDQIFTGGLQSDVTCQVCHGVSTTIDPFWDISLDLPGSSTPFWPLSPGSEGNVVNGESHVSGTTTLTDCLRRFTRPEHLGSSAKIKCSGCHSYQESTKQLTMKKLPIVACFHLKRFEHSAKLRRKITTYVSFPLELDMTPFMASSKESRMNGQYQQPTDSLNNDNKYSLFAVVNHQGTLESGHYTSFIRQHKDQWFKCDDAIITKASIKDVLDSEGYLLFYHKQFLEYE", "how_it_was_run": "as §1"}, "USP24": {"target": "USP24 (UniProt Q9UPU5)", "sequence (Q9UPU5 whole entry)": "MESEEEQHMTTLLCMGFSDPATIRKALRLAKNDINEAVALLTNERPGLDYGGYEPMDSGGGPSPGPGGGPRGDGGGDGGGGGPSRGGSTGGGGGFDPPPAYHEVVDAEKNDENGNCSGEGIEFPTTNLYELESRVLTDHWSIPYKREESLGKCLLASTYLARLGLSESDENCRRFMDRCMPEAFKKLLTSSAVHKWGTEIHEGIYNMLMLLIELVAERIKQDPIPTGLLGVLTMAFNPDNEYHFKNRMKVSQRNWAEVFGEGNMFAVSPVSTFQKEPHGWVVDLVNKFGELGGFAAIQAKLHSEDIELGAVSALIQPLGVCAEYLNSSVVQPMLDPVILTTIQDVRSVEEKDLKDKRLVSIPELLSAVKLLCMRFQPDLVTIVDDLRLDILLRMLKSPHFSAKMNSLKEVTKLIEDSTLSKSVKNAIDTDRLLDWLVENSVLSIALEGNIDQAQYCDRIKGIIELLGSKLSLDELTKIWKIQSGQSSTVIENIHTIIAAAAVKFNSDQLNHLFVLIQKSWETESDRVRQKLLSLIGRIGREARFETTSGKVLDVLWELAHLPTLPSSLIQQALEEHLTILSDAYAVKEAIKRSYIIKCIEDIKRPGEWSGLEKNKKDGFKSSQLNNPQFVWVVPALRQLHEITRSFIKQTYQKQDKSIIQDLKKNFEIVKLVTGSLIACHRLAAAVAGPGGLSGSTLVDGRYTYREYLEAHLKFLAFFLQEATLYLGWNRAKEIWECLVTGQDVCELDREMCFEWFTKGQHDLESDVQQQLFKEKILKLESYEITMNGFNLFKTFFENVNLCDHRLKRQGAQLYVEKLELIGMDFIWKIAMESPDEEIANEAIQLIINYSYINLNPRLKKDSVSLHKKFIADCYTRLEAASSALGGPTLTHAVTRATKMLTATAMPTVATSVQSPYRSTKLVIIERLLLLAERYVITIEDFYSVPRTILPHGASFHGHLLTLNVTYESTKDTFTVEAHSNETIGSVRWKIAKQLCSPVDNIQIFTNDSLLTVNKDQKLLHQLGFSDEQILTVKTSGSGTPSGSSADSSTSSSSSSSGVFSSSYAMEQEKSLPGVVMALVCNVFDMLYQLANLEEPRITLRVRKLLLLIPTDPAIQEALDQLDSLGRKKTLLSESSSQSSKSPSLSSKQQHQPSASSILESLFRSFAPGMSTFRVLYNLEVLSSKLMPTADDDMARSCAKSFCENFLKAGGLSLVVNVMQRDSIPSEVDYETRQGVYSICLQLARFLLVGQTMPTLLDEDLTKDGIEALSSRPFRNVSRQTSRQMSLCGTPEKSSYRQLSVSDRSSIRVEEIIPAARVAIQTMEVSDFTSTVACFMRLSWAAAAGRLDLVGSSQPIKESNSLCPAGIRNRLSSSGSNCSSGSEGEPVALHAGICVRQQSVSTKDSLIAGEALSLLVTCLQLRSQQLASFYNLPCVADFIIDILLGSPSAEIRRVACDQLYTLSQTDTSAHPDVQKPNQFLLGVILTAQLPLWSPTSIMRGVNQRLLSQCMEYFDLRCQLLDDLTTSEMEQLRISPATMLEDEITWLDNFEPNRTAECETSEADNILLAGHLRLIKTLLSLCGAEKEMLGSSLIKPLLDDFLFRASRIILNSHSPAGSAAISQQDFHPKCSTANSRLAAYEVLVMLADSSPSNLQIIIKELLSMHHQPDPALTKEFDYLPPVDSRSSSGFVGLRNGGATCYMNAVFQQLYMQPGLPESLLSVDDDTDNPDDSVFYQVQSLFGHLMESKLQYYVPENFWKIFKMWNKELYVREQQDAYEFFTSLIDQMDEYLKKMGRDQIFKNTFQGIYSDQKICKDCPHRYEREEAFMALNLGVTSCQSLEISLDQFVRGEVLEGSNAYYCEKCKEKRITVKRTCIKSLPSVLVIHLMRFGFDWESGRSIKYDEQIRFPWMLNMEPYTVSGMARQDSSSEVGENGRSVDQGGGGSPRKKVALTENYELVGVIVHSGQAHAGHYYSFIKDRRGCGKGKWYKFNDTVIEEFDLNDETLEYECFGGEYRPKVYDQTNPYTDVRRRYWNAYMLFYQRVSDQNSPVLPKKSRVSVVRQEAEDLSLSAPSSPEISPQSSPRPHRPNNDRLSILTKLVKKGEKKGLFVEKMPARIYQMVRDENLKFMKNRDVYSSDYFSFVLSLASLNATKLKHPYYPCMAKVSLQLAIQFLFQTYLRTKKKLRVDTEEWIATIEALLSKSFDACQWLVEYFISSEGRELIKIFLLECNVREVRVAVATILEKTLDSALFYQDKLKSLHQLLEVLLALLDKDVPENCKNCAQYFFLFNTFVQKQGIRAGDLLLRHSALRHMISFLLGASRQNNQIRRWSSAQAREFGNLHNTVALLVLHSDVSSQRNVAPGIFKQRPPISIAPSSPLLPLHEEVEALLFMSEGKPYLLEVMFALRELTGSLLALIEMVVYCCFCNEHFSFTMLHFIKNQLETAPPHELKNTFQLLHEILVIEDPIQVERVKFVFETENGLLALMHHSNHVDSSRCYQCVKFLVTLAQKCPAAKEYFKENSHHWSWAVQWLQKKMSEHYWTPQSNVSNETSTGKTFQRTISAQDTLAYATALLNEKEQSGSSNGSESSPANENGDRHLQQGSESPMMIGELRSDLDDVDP", "how_it_was_run": "as §1"}, "USP25": {"target": "T3, USP25 (UniProt Q9UHP3)", "T3 sequence (whole entry)": "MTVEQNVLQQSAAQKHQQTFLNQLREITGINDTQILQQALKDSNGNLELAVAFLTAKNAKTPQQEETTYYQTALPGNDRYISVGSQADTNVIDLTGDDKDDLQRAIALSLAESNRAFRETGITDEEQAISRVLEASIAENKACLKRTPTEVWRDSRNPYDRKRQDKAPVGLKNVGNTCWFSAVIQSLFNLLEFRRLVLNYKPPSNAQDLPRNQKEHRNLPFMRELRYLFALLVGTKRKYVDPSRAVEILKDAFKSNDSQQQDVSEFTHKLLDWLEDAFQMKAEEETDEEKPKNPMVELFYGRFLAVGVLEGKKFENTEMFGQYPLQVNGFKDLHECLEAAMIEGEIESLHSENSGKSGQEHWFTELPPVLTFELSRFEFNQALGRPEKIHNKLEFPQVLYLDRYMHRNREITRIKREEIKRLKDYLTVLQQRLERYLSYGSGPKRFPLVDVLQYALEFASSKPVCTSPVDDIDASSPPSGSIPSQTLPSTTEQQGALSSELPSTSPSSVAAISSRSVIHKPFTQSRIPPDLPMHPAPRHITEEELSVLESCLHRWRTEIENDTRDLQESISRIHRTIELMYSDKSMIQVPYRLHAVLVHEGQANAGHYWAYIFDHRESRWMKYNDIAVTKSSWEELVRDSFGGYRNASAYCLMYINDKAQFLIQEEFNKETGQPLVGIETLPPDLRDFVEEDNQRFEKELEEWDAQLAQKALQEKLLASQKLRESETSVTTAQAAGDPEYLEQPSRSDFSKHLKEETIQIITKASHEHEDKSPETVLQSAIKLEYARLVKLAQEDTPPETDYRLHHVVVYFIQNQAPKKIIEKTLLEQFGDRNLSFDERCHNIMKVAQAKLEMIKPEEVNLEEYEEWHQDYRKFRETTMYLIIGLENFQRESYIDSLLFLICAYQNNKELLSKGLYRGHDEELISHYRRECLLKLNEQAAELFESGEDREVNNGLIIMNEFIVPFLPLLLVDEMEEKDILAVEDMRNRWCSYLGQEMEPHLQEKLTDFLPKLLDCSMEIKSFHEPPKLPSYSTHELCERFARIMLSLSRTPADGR", "how_it_was_run": "as §1"}, "USP28": {"target": "T4, USP28 (UniProt Q96RU2)", "T4 sequence (whole entry)": "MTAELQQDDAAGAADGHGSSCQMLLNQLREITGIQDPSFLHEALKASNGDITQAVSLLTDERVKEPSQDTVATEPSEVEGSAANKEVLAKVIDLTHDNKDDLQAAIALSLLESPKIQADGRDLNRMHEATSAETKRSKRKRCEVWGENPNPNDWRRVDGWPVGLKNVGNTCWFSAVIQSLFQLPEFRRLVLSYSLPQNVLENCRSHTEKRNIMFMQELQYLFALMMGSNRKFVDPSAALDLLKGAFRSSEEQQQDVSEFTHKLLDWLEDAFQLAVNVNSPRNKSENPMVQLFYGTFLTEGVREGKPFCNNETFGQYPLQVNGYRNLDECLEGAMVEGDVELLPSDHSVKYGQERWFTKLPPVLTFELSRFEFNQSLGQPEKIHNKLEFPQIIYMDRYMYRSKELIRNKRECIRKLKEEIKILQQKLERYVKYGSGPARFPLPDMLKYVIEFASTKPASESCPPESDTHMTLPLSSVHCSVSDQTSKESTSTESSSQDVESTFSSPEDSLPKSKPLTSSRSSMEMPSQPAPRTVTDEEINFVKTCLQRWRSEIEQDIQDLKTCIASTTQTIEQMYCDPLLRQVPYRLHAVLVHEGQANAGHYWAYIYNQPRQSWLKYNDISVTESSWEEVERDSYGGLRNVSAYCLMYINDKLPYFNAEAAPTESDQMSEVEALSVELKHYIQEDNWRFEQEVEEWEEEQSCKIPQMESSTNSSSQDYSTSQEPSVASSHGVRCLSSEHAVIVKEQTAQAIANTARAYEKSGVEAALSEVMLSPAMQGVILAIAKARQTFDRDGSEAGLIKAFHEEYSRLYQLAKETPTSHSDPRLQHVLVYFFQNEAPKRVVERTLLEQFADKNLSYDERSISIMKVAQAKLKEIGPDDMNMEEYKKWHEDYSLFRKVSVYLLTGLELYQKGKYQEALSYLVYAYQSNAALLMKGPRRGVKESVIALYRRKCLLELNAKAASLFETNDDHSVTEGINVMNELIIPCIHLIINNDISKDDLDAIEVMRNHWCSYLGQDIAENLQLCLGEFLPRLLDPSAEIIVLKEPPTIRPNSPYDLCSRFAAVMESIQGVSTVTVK", "how_it_was_run": "as §1"}}, "note": "Values without a mark were called inactive.", "data": [{"smiles": "COc1ccc(-c2csc(NC(=O)CCl)n2)cc1", "values": [{"measurement": "log2 ratio of Biotin-Ahx-Ub-VS probe labelling", "setting": "USP19", "value": -0.674}, {"measurement": "log2 ratio of Biotin-Ahx-Ub-VS probe labelling", "setting": "USP22", "value": -0.229}, {"measurement": "log2 ratio of Biotin-Ahx-Ub-VS probe labelling", "setting": "USP24", "value": "-1.44 (active)"}, {"measurement": "log2 ratio of Biotin-Ahx-Ub-VS probe labelling", "setting": "USP25", "value": -0.591}, {"measurement": "log2 ratio of Biotin-Ahx-Ub-VS probe labelling", "setting": "USP28", "value": -0.741}]}]}
